Compound activity deposited in PubChem by National Center for Advancing Translational Sciences (NCATS).
In the library only some 8% were active in any assay of this set; here they are far more common.
SARS PLP yeast – inhibitors of SARS-CoV papain-like protease in yeast; S. cerevisiae expressing SARS-CoV PLpro, growth rescue; Potency, µM (doses to about 32.9 µM), for inactives: at the highest dose activity, positive = growth rescue, hits mostly activators; 0.19% of 330,000 active; calls by dose curve; also: potency is read from the fitted curve at half-maximal effect; 0% is about no effect; nearly all actives have a fitted effect of over 55% in size
LASV entry inh – blocks Lassa virus binding to or entry into cells. Potency, µM (top dose mostly 37.9 µM), without a hit: at the highest dose activity change, negative = inhibition, hits mostly inhibitors. 1.2% of 300,000 active. Lassa virus pseudotype entry inhibition, cell reporter; calls by dose curve; tested in HEK293 cells; also: potency is read from the fitted curve at half-maximal effect; % is scaled to controls: 0 for no effect and ±100 for the full control effect; nearly all actives have a fitted effect of over 50% in size
HCV inh – HCV inhibition | 3.4% of 340,000 active | AID 651820 | Huh7.5.1 HCVcc-Cre infection, luciferase reporter, 44 h | Potency, µM (highest dose often 41.8 µM), for inactives: at the highest dose activity change, negative = inhibition, most hits filed as inhibitors; active = well fitted inhibition curve with a large enough effect; inconclusive = small, poorly fitted or top-dose-only effect, or another doubt; inactive = no such curve, though single readings can be large or run the other way; also: potency is read from the fitted curve at half-maximal effect; % is scaled to controls: 0 for no effect and ±100 for the full control effect
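Seed cells (1,000/well) for 4 h; treat with compound and infect with HCVcc-Cre, moi about 0.5. Incubate 44 h, then detect luciferase activity.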
MARV entry inh – inhibitors of Marburg virus binding or cell entry. 1.8% of 300,000 active. Marburg virus pseudotyped entry inhibition, cell reporter. Potency, µM (doses to about 37.8 µM), without a hit: top-dose activity change, negative = inhibition, actives largely listed as inhibitors; calls by dose curve; tested in HEK293 cells; also: potency is read from the fitted curve at half-maximal effect; % is scaled to controls: 0 for no effect and ±100 for the full control effect
FMDV antiviral – blocks foot and mouth disease virus. FMDV antiviral cell-based qHTS. Potency, µM (doses to about 57.9 µM), without a hit: at the highest dose activity change, negative = inhibition, actives largely listed as inhibitors. 1.2% of 410,000 active; calls by dose curve; tested in HEK293T cells; also: read-out not given here; potency is read from the fitted curve at half-maximal effect; % is scaled to controls: 0 for no effect and ±100 for the full control effect; nearly all actives have a fitted effect of over 45% in size
HCMV inh – blocks human cytomegalovirus replication; 4.5% of 410,000 active; HFF cells, HCMV-luciferase reporter, 72 h; stronger effect = lower value; activity change, negative = inhibition, % at 57.5 µM; in the data active = activity change below about -60%; inconclusive = no clear call, values can overlap the other calls; inactive = above about -39%; also: % is scaled to controls: 0 for no effect and ±100 for the full control effect
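Steps: HFFs plated, 16 h 37C; compounds added; HCMV-luciferase added to MOI 1 PFU/cell; 72 h 37C; OneGlo reagent, 5 min room temperature; luminescence read, normalized to controls.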
The depositor's hits bear a star; ? = inconclusive; . = no result given; [ ] = remark or other dose.

SMILES | SARS PLP yeast | LASV entry inh | HCV inh | MARV entry inh | FMDV antiviral | HCMV inh
CCOC(=O)C(NC(=O)c1cccc(Cl)c1)(Nc1sc2c(c1C(N)=O)CCC2)C(F)(F)F (stereo not drawn) | 1% | ? | 13µM* | -29% | ? | -27
Cc1nc(-c2ccc(OCC(C)C)c(C#N)c2)sc1C(=O)O | . | . | . | . | . | 58
CCCCCN1N=C(C)CC1=O | 2% | 2µM* | -5% | -13%[46.1 µM] | 1% | -36
Cc1cc(C(=O)COC(=O)c2ccc(O)cc2)c(C)n1CCc1ccc(F)cc1 | 0% | 13% | -11% | 1%[46.1 µM] | 1% | -5
O=C(CS(=O)(=O)c1ccccc1)Nc1nc(-c2ccc(F)cc2)cs1 | -3% | . | 19% | . | ? | ?
Cc1ccc(OCC(=O)OC2=C(C(=O)c3ccccc3)N(C)S(=O)(=O)c3ccccc32)cc1 | . | 4%[46.1 µM] | . | -9%[46.1 µM] | -5% | -24
Cc1cc2c(cc1NC(=O)c1ccccc1Cl)n(C)c(=O)c(=O)n2C | . | 20%[46.1 µM] | . | . | 0% | 12
CCOc1cc(/C=N/Nc2nc(-c3cccc(S(=O)(=O)N4CCCC4)c3)cs2)ccc1O | 11% | ? | 10µM* | ? | ? | ?
Cc1ccc(NC(=O)Cc2nc(CSc3nnc(-c4ccc5c(c4)OCO5)o3)cs2)cc1 | 2% | -1% | ? | 3% | 2% | 108
CCOC(=O)C1=C(CN2CCN(c3cc(C)ccc3C)CC2)NC(=O)NC1c1ccccc1 (stereo not drawn) | . | ? | . | ? | -26% | ?
CN1C(=O)C(O)(CC(=O)/C=C/c2ccco2)c2cc(Br)ccc21 (stereo not drawn) | 0% | ? | 11µM* | ? | -4% | 44
CN(C)CCCNc1nc(-c2ccccc2)nc2ccccc12 | 1% | -13%[46.1 µM] | -20% | 13µM* | -15% | 22
CC(C)c1ccc(OCc2nc(-c3ccccn3)no2)c(Br)c1 | -14% | ? | 13µM* | ? | -13% | 118
O=C(Nc1nccs1)C12CC3CC(C1)CC(C(=O)Nc1nccs1)(C3)C2 | 5% | -18% | ? | ? | 25µM* | 3
COc1ccccc1NC(=O)CN1CCN(CC(=O)Nc2ccc(S(N)(=O)=O)cc2)CC1 | 3% | . | -25% | . | ? | -64*
CCc1ccc(CN2CCC(n3nccc3NC(=O)c3ccccc3C)CC2)cc1 | 0% | ? | 14µM* | ? | -11% | -35
Cc1ccc(C2=NC(C(F)(F)F)(C(F)(F)F)c3c(n(-c4ccc(F)cc4)c(=O)[nH]c3=O)N2)cc1 | 10% | ? | ? | ? | ? | -13
COC(=O)C/C=C/[C@@H](C)[C@H](OC)c1ccccc1Br | . | . | . | -11%[14.2 µM] | . | .
CCCNC(=O)N1CCCN(S(=O)(=O)c2ccc3c(ccn3CC)c2)CC1 | . | -24%[46.1 µM] | . | . | -2% | -6
CCNC(=O)N[C@H]1CC[C@@]23CCCN2C(=O)CCC[C@H]3C1Cc1ccccc1 (stereo partly drawn) | . | . | . | . | . | -6
CC1=NN(c2ccccc2)C(=O)/C1=C/c1cc(C)n(C2CC2)c1C | 0% | 4% | -7% | 30%[46.1 µM] | 28% | -68*
Cc1noc(C)c1-c1ccc2ncnc(N3CCC(C(=O)O)CC3)c2c1 | . | . | . | . | -7% | .
C=CCC[C@H](Cc1ccc(F)cc1)C(=O)OC[C@@H](NC(=O)[C@@H](CC=C)CC(=O)N[C@@H](CO)Cc1ccccc1)C(C)(C)C | -3% | . | 22µM* | . | -1% | 61
Cc1cccc(N2C(=O)NC(=O)/C(=C\c3cnc(-c4ccccc4)nc3)C2=O)c1 | -12% | 18% | 11µM* | ? | -12% | -10
COc1ccc2c(c1)c(C(=O)CN1CCN(C)CC1)c(C)n2Cc1ccccc1 | 5% | -6% | -27% | 20µM* | -24% | -21
SMILES | SARS PLP yeast | LASV entry inh | HCV inh | MARV entry inh | FMDV antiviral | HCMV inh
O=c1c2ccccc2nc2c3ccccc3c(NCc3ccco3)nn12 | 16% | 6% | ? | 3% | -9% | 9
Cc1nc2ccccn2c1C(=O)NC1CCCc2ccccc21 (stereo not drawn) | -6% | . | 7.1µM* | . | ? | -72*
O=C(NC1CCCCC1)c1n[nH]c2c1CCCCC2 | 5% | . | 8% | . | 14µM* | -27
CN(CC(=O)Nc1cccc(S(=O)(=O)NC2=NCCCCC2)c1)Cc1ccc(C(C)(C)C)cc1 | -9% | ? | ? | ? | -17% | 9
Cc1ccc(C2CC(=O)n3nc(-c4cccc(C)c4)nc3S2)cc1 (stereo not drawn) | . | 32%[46.1 µM] | . | -1%[46.1 µM] | -16% | 2
CN(C(=O)Nc1cccc(C(F)(F)F)c1)C1CCCCC1 | -1% | ? | 1% | -5%[46.1 µM] | 20% | -63*
COc1ccc(N2C(=O)C(CC(=O)Nc3ccc(F)cc3)N(CCc3ccc(OC)c(OC)c3)C2=O)cc1 (stereo not drawn) | 1% | . | 0% | . | -8% | 2
Cc1ccc(CN2CCOc3ccc(C(C)(O)COc4ccccc4)cc3C2)o1 (stereo not drawn) | . | . | . | . | -9% | .
CCNc1nc(NCC)nc(SCCOc2ccc(C)cc2)n1 | -138% | ? | ? | 16µM* | ? | 17
Cc1cccc(Oc2nc(-c3ccccn3)nc3ccccc23)c1 | -3% | -18% | ? | ? | -12% | -72*
Cc1ccc2c(c1)S/C(=C/c1ccc[n+](C)c1)N2CCO | -6% | -21%[46.1 µM] | ? | ? | -14% | -77*
CCOC(=O)Cc1c(C)nc2c(C#N)c[nH]n2c1=O | -1% | 27%[14.3 µM] | . | -3% | -17% | 22
CCC(=NCCc1c(C)[nH]c2ccc(C)cc12)C1=C(O)CC(c2ccccc2)CC1=O (stereo not drawn) | -31% | ? | ? | ? | 0% | -77*
CCN(C(=O)c1cc(S(=O)(=O)N2CCOCC2)cn1C)c1cccc(C)c1 | 0% | . | 18% | . | -7% | ?
S=c1[nH]nc(-c2ccco2)n1-c1ccc(Cl)cc1 | 0% | 0%[46.1 µM] | 13% | 13%[46.1 µM] | 0% | -61*
COc1ccc(-c2sc3ccccc3c2C#CC2(O)CCCCC2)cc1 | 4% | . | ? | . | -16% | -16
O=C(NCc1cccnc1)c1ccc(COc2ccc(Cl)cc2)cc1 | -2% | . | ? | . | -7% | -86*
CNCC(O)C(O)C(O)C(O)CO (stereo not drawn) | 2% | . | ? | . | -15% | 25
Cc1cccc2c1N[C@H](C)C[C@@H]2C | . | . | . | 7% | . | .
O=C(Nc1ccc(F)c(Cl)c1)c1ccc2c(=O)n3c(nc2c1)CCCCC3 | -1% | ? | 10µM* | ? | -18% | -91*
